Measured values from PubChem BioAssay (Tox21).
Inconclusive results are not listed. Activity calls are given as the source filed them. Unless noted, the call rests on the fitted dose curve; in most records, active means well fitted cell-killing curve with a large enough effect in the repeat runs; inconclusive means weak or mixed curves; inactive means no such curve, though single readings can be large or run the other way.

Tested on: not listed separately
Assay: qHTS assay to identify small molecule agonists of the peroxisome proliferator-activated receptor delta (PPARd) signaling pathway - cell viability counter screen (AID 743211); further: nearly all actives have a fitted effect of over 55% in size
Conditions: PPARd-bla HEK293H viability, CellTiter-Glo luminescence, 17 h; series mostly up to 62.6 µM
Method in brief: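 Read-out: CellTiter-Glo luminescence, 30 min RT, measured in the same wells as the beta-lactamase reporter. Cells: GeneBLAzer PPAR delta UAS-bla HEK293H, 3000 cells/well, compound exposure 17 h at 37C.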
On the % scale 0 is the no-effect control and ±100 the full control effect.

Row | SMILES | outcome | activity change, negative = cytotoxicity
1 | C[N+]1(C)[C@@H]2CC(OC(=O)[C@H](CO)c3ccccc3)C[C@H]1[C@@H]1O[C@@H]12 (stereo not given in full) | inactive | –
2 | CC1=NN(c2cccc(S(=O)(=O)O)c2)C(=O)C1 | inactive | –
3 | CC(=O)Nc1ccc(OCC(O)CNC(C)C)cc1 (stereo not given) | inactive | –
4 | CCCO[Si](OCCC)(OCCC)OCCC | inactive | –
5 | C[C@H]1C[C@H]2[C@@H]3CCC4=CC(=O)C=C[C@]4(C)[C@H]3C(=O)C[C@]2(C)[C@@]1(O)C(=O)CO | inactive | –
6 | CC[C@H]1OC(=O)[C@H](C)[C@@H](O[C@H]2C[C@@](C)(OC)[C@@H](O)[C@H](C)O2)[C@H](C)[C@@H](O[C@@H]2O[C@H](C)C[C@H](N(C)C)[C@H]2O)[C@](C)(OC)C[C@@H](C)C(=O)[C@H](C)[C@@H](O)[C@]1(C)O | inactive | –
7 | CCCCOCCOC(=O)COc1cc(Cl)c(Cl)cc1Cl | inactive | –
8 | CC1(C)[C@@H]2CC[C@@]1(C)[C@H](O)C2 | inactive | –
9 | CC1CCC(CO)CC1 (stereo not given) | inactive | –
10 | CC(C#N)(CCC(=O)O)N=NC(C)(C#N)CCC(=O)O (stereo not given) | inactive | –
11 | CCCCS(=O)(=O)N[C@@H](Cc1ccc(OCCCCC2CCNCC2)cc1)C(=O)O | inactive | –
12 | CCN1CCOCC1 | inactive | –
13 | C[C@@H]1C[C@H]2[C@@H]3C[C@H](F)C4=CC(=O)C(Cl)=C[C@]4(C)[C@@]3(F)[C@@H](O)C[C@]2(C)[C@@]1(O)C(=O)CO | inactive | –
14 | CC(C)NNC(=O)c1ccncc1 | inactive | –
15 | NC(=O)Cc1cccc2ccccc12 | inactive | –
16 | CCCC[N+](C)(CCCC)CCCC | inactive | –
17 | CCOC(=O)c1ccccc1 | inactive | –
18 | CCC(C)(CN(C)C)OC(=O)c1ccccc1 (stereo not given) | inactive | –
19 | C1CCC2(CCCCO2)OC1 | inactive | –
20 | C[N+]1(CC2COC(c3ccccc3)(c3ccccc3)O2)CCCCC1 (stereo not given) | inactive | –
21 | O=C(O)c1cn(C2CC2)c2cc(N3CCNCC3)c(F)cc2c1=O | inactive | –
22 | CCN[C@@H]1C[C@H](N)[C@@H](OC2OC(CN)=CCC2N)[C@H](O)[C@H]1O[C@H]1OC[C@](C)(O)[C@H](NC)[C@H]1O (stereo not given in full) | – | 7.95% [at 0.55 µM] (inactive)
23 | CCCCCCCCCCCCCCC(=O)O | inactive | –
24 | O=C1NC(=O)C2CC=CCC12 (stereo not given) | inactive | –
25 | N[C@H](C(=O)O)[C@@H](O)c1ccc(O)c(O)c1 | inactive | –
26 | COc1ccnc(CS(=O)c2nc3cc(OC(F)F)ccc3[nH]2)c1OC (stereo not given) | inactive | –

Target: Peroxisome proliferator-activated receptor delta (Homo sapiens) (UniProt Q03181)
Sequence (Q03181 whole entry, looked up): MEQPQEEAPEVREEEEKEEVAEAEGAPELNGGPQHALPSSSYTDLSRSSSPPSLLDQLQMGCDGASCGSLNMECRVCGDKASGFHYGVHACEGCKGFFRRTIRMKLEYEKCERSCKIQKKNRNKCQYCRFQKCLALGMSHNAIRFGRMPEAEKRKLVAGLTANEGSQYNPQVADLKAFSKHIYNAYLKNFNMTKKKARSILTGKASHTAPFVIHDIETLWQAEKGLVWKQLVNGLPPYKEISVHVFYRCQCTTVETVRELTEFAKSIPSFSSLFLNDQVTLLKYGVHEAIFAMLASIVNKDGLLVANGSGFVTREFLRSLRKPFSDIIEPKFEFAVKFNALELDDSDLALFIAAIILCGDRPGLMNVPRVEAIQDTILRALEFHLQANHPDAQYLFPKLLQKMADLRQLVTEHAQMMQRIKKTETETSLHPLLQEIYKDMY
Assay: qHTS assay to identify small molecule agonists of the peroxisome proliferator-activated receptor delta (PPARd) signaling pathway (AID 743212; calls by dose curve)
Conditions: HEK293H PPARd-UAS-bla, beta-lactamase FRET ratio, 17 h; series mostly up to 62.6 µM
Method in brief: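 GeneBLAzer PPARd UAS-bla HEK293H cells (beta-lactamase reporter under UAS control), plated and rested 5 h at 37 C, then exposed to compounds in DMSO at 37 C; LiveBLAzer B/G FRET substrate added, 2 h room temperature, fluorescence read.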

Row | SMILES | outcome
27 | CC1=NN(c2cccc(S(=O)(=O)O)c2)C(=O)C1 | inactive
28 | CC(=O)Nc1ccc(OCC(O)CNC(C)C)cc1 (stereo not given) | inactive
29 | CCCO[Si](OCCC)(OCCC)OCCC | inactive
30 | C[C@H]1C[C@H]2[C@@H]3CCC4=CC(=O)C=C[C@]4(C)[C@H]3C(=O)C[C@]2(C)[C@@]1(O)C(=O)CO | inactive
31 | CCCc1nn(C)c2c(=O)[nH]c(-c3cc(S(=O)(=O)N4CCN(C)CC4)ccc3OCC)nc12 | inactive
32 | CN(C)C(=O)Oc1cccc([N+](C)(C)C)c1 | inactive
33 | CC[C@H]1OC(=O)[C@H](C)[C@@H](O[C@H]2C[C@@](C)(OC)[C@@H](O)[C@H](C)O2)[C@H](C)[C@@H](O[C@@H]2O[C@H](C)C[C@H](N(C)C)[C@H]2O)[C@](C)(OC)C[C@@H](C)C(=O)[C@H](C)[C@@H](O)[C@]1(C)O | inactive
34 | OCCCCCO | inactive
35 | CCCCOCCOC(=O)COc1cc(Cl)c(Cl)cc1Cl | inactive
36 | CC1(C)[C@@H]2CC[C@@]1(C)[C@H](O)C2 | inactive
37 | CC(CO)(CO)[N+](=O)[O-] | inactive
38 | CC1CCC(CO)CC1 (stereo not given) | inactive
39 | CCCCS(=O)(=O)N[C@@H](Cc1ccc(OCCCCC2CCNCC2)cc1)C(=O)O | inactive
40 | CCN1CCOCC1 | inactive
41 | C[C@@H]1C[C@H]2[C@@H]3C[C@H](F)C4=CC(=O)C(Cl)=C[C@]4(C)[C@@]3(F)[C@@H](O)C[C@]2(C)[C@@]1(O)C(=O)CO | inactive
42 | CC(C)NNC(=O)c1ccncc1 | inactive
43 | NC(=O)Cc1cccc2ccccc12 | inactive
44 | CCCC[N+](C)(CCCC)CCCC | inactive
45 | CCOC(=O)c1ccccc1 | inactive
46 | C=CN1CCCCCC1=O | inactive
47 | C1CCC2(CCCCO2)OC1 | inactive
48 | CO/N=C(\C(=O)N[C@@H]1C(=O)N2C(C(=O)O)=C(CSc3nc(=O)c(O)nn3C)CS[C@H]12)c1csc(N)n1 | inactive
49 | C[N+]1(CC2COC(c3ccccc3)(c3ccccc3)O2)CCCCC1 (stereo not given) | inactive
50 | CC/C=C\CCOC(C)OCC (stereo not given) | inactive
51 | O=C(O)c1cn(C2CC2)c2cc(N3CCNCC3)c(F)cc2c1=O | inactive
52 | CCCCCCCCCCCCSC | inactive
53 | CC(C)c1ccc2ncccc2c1 | inactive
54 | CC(=O)N1C[C@H](O)C[C@H]1C(=O)O | inactive
55 | N[C@H](C(=O)O)[C@@H](O)c1ccc(O)c(O)c1 | inactive
56 | COc1ccnc(CS(=O)c2nc3cc(OC(F)F)ccc3[nH]2)c1OC (stereo not given) | inactive

Tested on: not listed separately
Assay: qHTS assay to identify small molecule antagonists of the peroxisome proliferator-activated receptor delta (PPARd) signaling pathway - cell viability counter screen (AID 743213); further: nearly all actives have a fitted effect of over 50% in size
Conditions: PPARd-bla HEK293H viability, CellTiter-Glo luminescence, 17 h; series mostly up to 62 µM
Method in brief: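 Agonist-stimulated (L165041, 300 nM final) HEK293H PPARd UAS-bla cells are exposed to compounds for 17 h at 37 C, and ATP-based luminescence (CellTiter-Glo) from the same wells reports cytotoxicity.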

Row | SMILES | outcome
57 | C[N+]1(C)[C@@H]2CC(OC(=O)[C@H](CO)c3ccccc3)C[C@H]1[C@@H]1O[C@@H]12 (stereo not given in full) | inactive
58 | CC(=O)Nc1ccc(OCC(O)CNC(C)C)cc1 (stereo not given) | inactive
59 | NS(=O)(=O)Cc1noc2ccccc12 | inactive
60 | CCCc1nn(C)c2c(=O)[nH]c(-c3cc(S(=O)(=O)N4CCN(C)CC4)ccc3OCC)nc12 | inactive
61 | CN(C)C(=O)Oc1cccc([N+](C)(C)C)c1 | inactive
62 | CC[C@H]1OC(=O)[C@H](C)[C@@H](O[C@H]2C[C@@](C)(OC)[C@@H](O)[C@H](C)O2)[C@H](C)[C@@H](O[C@@H]2O[C@H](C)C[C@H](N(C)C)[C@H]2O)[C@](C)(OC)C[C@@H](C)C(=O)[C@H](C)[C@@H](O)[C@]1(C)O | inactive
63 | OCCCCCO | inactive
64 | CCCCOCCOC(=O)COc1cc(Cl)c(Cl)cc1Cl | inactive
65 | CC1(C)[C@@H]2CC[C@@]1(C)[C@H](O)C2 | inactive
66 | CC(CO)(CO)[N+](=O)[O-] | inactive
67 | O=C(CO)[C@@H](O)[C@H](O)[C@@H](O)CO | inactive
68 | CC1CCC(CO)CC1 (stereo not given) | inactive
69 | CC(C#N)(CCC(=O)O)N=NC(C)(C#N)CCC(=O)O (stereo not given) | inactive
70 | CCCCS(=O)(=O)N[C@@H](Cc1ccc(OCCCCC2CCNCC2)cc1)C(=O)O | inactive
71 | C[C@@H]1C[C@H]2[C@@H]3C[C@H](F)C4=CC(=O)C(Cl)=C[C@]4(C)[C@@]3(F)[C@@H](O)C[C@]2(C)[C@@]1(O)C(=O)CO | inactive
72 | NC(=O)Cc1cccc2ccccc12 | inactive
73 | CCCC[N+](C)(CCCC)CCCC | inactive
74 | CCC(C)(CN(C)C)OC(=O)c1ccccc1 (stereo not given) | inactive
75 | C=CN1CCCCCC1=O | inactive
76 | CCCCCCCCCCCCSC | inactive
77 | CC(C)c1ccc2ncccc2c1 | inactive
78 | CC(=O)N1C[C@H](O)C[C@H]1C(=O)O | inactive
79 | O=C1NC(=O)C2CC=CCC12 (stereo not given) | inactive
80 | COc1ccnc(CS(=O)c2nc3cc(OC(F)F)ccc3[nH]2)c1OC (stereo not given) | inactive
